Gal4-VP16 FLuc = counter-screen for ROR gamma inhibitors: Gal4-VP16 reporter; Potency, µM (titrated, usually from 53.6 µM), without a hit: at the highest dose activity, negative = inhibition, most hits filed as inhibitors; Drosophila S2 Gal4-VP16 UAS-luciferase, luminescence, 20 h; hit rate 3.5% among 310,000;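 note: Gal4-VP16 expression switched on by copper sulfate through the metallothionein promoter; % is set by controls: 0 for no effect and ±100 for the full control effect; nearly all actives have a fitted effect of over 50% in size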
Epigenetic reg = regulators of epigenetic silencing causing reporter derepression in mouse cells | murine LDR cells, GFP reporter derepression, 30 h | Potency, µM (highest dose often 53.9 µM), without a hit: at the top dose GFP activation, hits mostly activators | hit rate 0.2% among 280,000; note: % of control where 0% means no effect; nearly all actives have a fitted effect of over 60% in size
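Murine LDR cells bearing a silenced CMV-driven GFP reporter were exposed to compound for 30 h at 37 C. After PBS washes, GFP-positive cells (20-120 um objects) counted by laser-scanning microplate cytometry.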
RORg inh = inhibitors of mouse ROR gamma transcriptional activity; P51450; Drosophila S2 Gal4-RORgamma UAS-luciferase reporter, 20 h; Potency, µM (doses to about 53.6 µM), for inactives: at the top dose activity change, negative = inhibition, usual class: inhibitors; hit rate 5.4% among 310,000; AID 2551; note: % is set by controls: 0 for no effect and ±100 for the full control effect; nearly all actives have a fitted effect of over 60% in size
Target sequence (P51450 whole entry, looked up, the tested form may be a part): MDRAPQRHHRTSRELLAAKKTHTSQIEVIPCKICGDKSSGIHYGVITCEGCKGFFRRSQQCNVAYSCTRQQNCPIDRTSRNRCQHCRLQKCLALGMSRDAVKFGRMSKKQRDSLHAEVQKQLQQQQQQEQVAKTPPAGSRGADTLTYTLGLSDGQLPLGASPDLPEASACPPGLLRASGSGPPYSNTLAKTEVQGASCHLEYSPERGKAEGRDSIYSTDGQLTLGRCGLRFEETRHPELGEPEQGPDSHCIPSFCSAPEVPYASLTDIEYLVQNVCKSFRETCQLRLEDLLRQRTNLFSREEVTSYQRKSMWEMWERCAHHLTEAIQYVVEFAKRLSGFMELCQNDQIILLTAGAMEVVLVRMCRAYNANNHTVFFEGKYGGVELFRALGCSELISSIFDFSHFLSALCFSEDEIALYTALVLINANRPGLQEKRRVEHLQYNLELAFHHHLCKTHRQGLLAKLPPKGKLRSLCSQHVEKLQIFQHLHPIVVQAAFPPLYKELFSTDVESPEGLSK
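ROR gamma transcriptional activity was tracked as Gal4-UAS luciferase output in stably transfected Drosophila Schneider cells, with compound added 1 hr before 700 uM copper sulfate induction and a 20 hr ambient-temperature incubation.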
PINK1 modulator = changes PINK1 expression. hit rate 0.2% among 410,000. PINK1 immunofluorescence, high-content cytometry, 24 h. Potency, µM (titrated, usually from 76.6 µM), for the others: at the top dose activation (PINK1 increase), actives largely listed as activators; active = well fitted activation curve with a large enough effect; inconclusive = small, poorly fitted or top-dose-only effect; cell line not stated here; note: % of control where 0% means no effect; nearly all actives have a fitted effect of over 65% in size
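Fluorescence from anti-PINK1 antibody, together with nuclear and cell stains, was scanned on a laser-scanning cytometer. Before staining, stable-line cells were incubated 24 hours with compounds at 5 concentrations; primary antibody 12 h at 10 degrees C.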
Sfp inh = Sfp phosphopantetheinyl transferase inhibition; Q9F4F7; Biochemical Sfp PPTase activity, qHTS; Potency, µM, inactives show largest response in the series, negative = inhibition, hits mostly inhibitors; hit rate 3.5% among 310,000; AID 1490;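 note: the enzyme is Sfp with the accession as filed and its product quenches rhodamine fluorescence; 0% = enzyme reaction without inhibitor and -100% = no enzyme wells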
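Compounds were incubated with enzyme (final 15 nM) for 15 min at room temperature before substrate addition started the reaction. Fluorescence at 525 nm excitation, 598 nm emission was recorded immediately and after 30 minutes.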
ClpP mod = qHTS Assay for Activators of ClpP; purified B. subtilis ClpP, FRET peptide cleavage, 20 min; ATP-dependent Clp protease proteolytic subunit (Bacillus subtilis (strain 168)), P80244; Potency, µM (doses to about 57.5 µM), inactives show at the highest dose activity change, negative = active; AID 651965, 2013; hit rate 1.9% among 340,000; active = well fitted falling curve with a large enough effect; inconclusive = small, poorly fitted or top-dose-only effect; inactive = no such curve, though single readings can be large or run the other way; note: the source files actives as falling curves though it sought activators and does not explain the sign; nearly all actives have a fitted effect of over 65% in size
Target sequence (P80244 whole entry, looked up): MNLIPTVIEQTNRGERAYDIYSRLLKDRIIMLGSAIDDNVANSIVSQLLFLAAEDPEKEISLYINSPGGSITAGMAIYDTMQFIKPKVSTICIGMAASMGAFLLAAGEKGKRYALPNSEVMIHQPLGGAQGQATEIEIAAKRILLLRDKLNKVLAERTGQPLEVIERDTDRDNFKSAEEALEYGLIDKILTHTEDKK
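Purified B. subtilis ClpP, 10 microg/mL final in Tris/HCl pH8 with KCl, BSA, glycerol and Tween-20, cleaved an Abz/nitrotyrosine-quenched decapeptide. Fluorescence (ex 320, em 430) was read at 0 and 20 min at room temperature. Delta was normalized to 5.8 microM ADEP and DMSO/no-enzyme controls.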
Starred values were filed as active, the others as inactive; ? = inconclusive; . = not tested or not shown; ! = not active in a repeat; [ ] = another dose, or the depositor's remark. Hits are enriched below; roughly 8.1% of the tested compounds scored in any of these assays. Unless noted, calls come from the whole dose curve; as a rule, active = well fitted curve in the direction sought with a large enough effect; inconclusive = small, poorly fitted or top-dose-only effect, or another doubt; inactive = no such curve, though single readings can be large; an effect the other way counts as inactive or inconclusive. Potency is the fitted concentration of half-maximal effect.

SMILES | Gal4-VP16 FLuc | Epigenetic reg | RORg inh | PINK1 modulator | Sfp inh | ClpP mod
CCOC(=O)C1=C(C)N(c2ccccc2)C(=O)/C1=C\c1ccc(O)c(OC)c1 | -8% | 0% | -15% | 2% | 6.3µM* | -4%
COc1ccc(C)cc1NC(=O)CN(c1cc(C(F)(F)F)ccc1Cl)S(C)(=O)=O | . | 0% | . | 4% | . | -1%
Nc1c(C(=O)Nc2ccccc2Cl)c2ccccn2c1C(=O)c1ccccc1 | . | 0% | . | 3% | . | -6%
CCCCOc1ccc(-c2cc(C(F)(F)F)c(C#N)c(SCC(=O)O)n2)cc1 | -4% | 25µM* | 14% | ? | 10% | .
CCn1c(CNC(=O)C(C)(C)C)nc2ccccc21 | -2% | 2% | 21% | 4% | 11% | -12%
O=C(NNC1=Nc2cccc3cccc1c23)c1ccccc1Br | 1.1µM* | 6% | 0.71µM* | ? | 11% | -1%
CCOC(=O)c1cnc2cc(C(F)(F)F)ccc2c1N1CCN(c2cccc(Cl)c2)CC1 | . | 0% | . | 6% | . | -1%
COc1ccccc1-c1c(C#N)c(N)nc2c1CCc1ccccc1-2 | ? | 0% | -9%[10 µM] | 12% | -9% | 1.8µM*
O=C(C1CC1)N1N=C(c2ccccc2)CC1(O)C(F)(F)C(F)(F)F (stereo not drawn) | ? | . | 11µM* | 9% | 1% | .
Cc1cc(C(F)F)n2nc(C(=O)Nc3ccc(F)cc3F)nc2n1 | 1% | 2% | -2% | 2% | -4% | 0%
O=c1c2c(nc3c(-c4ccc(Cl)cc4)c[nH]n13)CCC2 | ? | -5% | 5µM* | 2% | ? | .
Cc1ccc(/C=N/NC(=O)c2ccncc2)cc1 | -11% | . | -11% | 2% | 13% | .
Cc1ccc(S(=O)(=O)Nc2nc3ccccc3nc2Nc2cccc(S(=O)(=O)N3CCCC3)c2)cc1 | -10% | 1% | ? | ? | 4% | 4%
CC(=O)NC(=S)Nc1ccc(NC(=S)NC(=O)c2cccs2)cc1 | -6% | . | -2% | 4% | 7% | -1%
CCCCN(C(=O)C1CC(=O)N(CCc2ccc(OC)c(OC)c2)C1)c1c(N)n(CCCC)c(=O)[nH]c1=O (stereo not drawn) | . | . | . | 5% | . | .
Cc1c(CCC(=O)NCCc2ccccc2)c(=O)oc2c(C)c(O)ccc12 | . | ? | . | 0% | . | 4%
N#Cc1c(-c2ccccc2Cl)cc(C2CC2)nc1N | 3% | -7% | -2% | 1% | 2% | ?
CC(=O)NC1=C(C#N)CCC1 | . | . | . | 1% | . | -1%
Cc1ccc(S(=O)(=O)N(Cc2n[nH]c(=S)n2-c2ccccc2)c2ccccc2)cc1 | -4% | 1% | ? | 3% | -1% | .
COc1cc(C(=O)N2CCCCCCC2)cc(OC)c1OC | 9% | . | 19% | . | 10% | .
C(=C\c1ccnc2ccccc12)/c1ccc(N2CCN(c3ccc(/C=C/c4ccnc5ccccc45)cc3)CC2)cc1 | . | . | . | 0% | . | -2%
Cc1ccc(CNn2cn[nH]c2=S)cc1 | . | . | . | 1% | . | 0%
CCN1CCN(C(=O)Nc2cccc3ccccc23)CC1 | -10% | -9% | 14% | 3% | 0% | 11µM*
CCN(CC)c1ccc(CNc2nc3ccccc3n2C(C)C)cc1 | 5% | -1% | -42% | 22µM* | 8% | -5%
CN(C(=S)NC(=O)CCCOc1ccc(Cl)cc1Cl)c1ccccc1 | -77% | 0% | 5.6µM* | . | 50µM* | 0%
SMILES | Gal4-VP16 FLuc | Epigenetic reg | RORg inh | PINK1 modulator | Sfp inh | ClpP mod
O=C(NC1CCCC1)c1cnn2c(C(F)(F)F)cc(-c3ccco3)nc12 | ? | 4% | 14% | 1%[38.3 µM] | 2% | -18%
COc1ccc(-c2nc(-c3cccs3)c(-c3cccs3)[nH]2)cc1O | -20% | 0% | 39% | 0% | 2% | 25µM*
CCc1ccccc1NC(=O)c1cnn2c(C(F)(F)F)cc(-c3ccc(OC)c(OC)c3)nc12 | . | 13µM* | . | 0% | . | -3%
COc1cccc(N2CC(NC(=O)c3ccc(S(=O)(=O)N4CCCCC4)cc3)CC2=O)c1 (stereo not drawn) | . | -1% | . | 0% | . | -1%
O=C(Cc1ccc([N+](=O)[O-])cc1)N1N=C(C2CC2)CC1(O)C(F)(F)F (stereo not drawn) | ? | 0% | 16µM* | 0% | 13% | .
Cc1ccc(-n2nc3c(c2NC(=O)c2ccco2)CS(=O)C3)c(C)c1 (stereo not drawn) | . | . | . | -4% | . | 25µM*
Cc1ccc(/C=N/NC(=O)CNC(=O)COc2ccccc2)cc1 | 2% | -1% | 10% | 7% | -2% | -1%
O=C(CN1CCN(Cc2ccccc2Cl)CC1)N/N=C/C=C\c1ccccc1[N+](=O)[O-] | 0.16µM* | 0% | -45% | 1% | 8% | -2%
O=C(O)CCCC(=O)Nc1ccc(OCc2nc3ccccc3s2)cc1 | 18% | -2% | 9% | 0% | 8.9µM* | .
CCOC(=O)C1=C(C)NC(SC)=C(C#N)C1CC(C)C (stereo not drawn) | -2% | -3% | -7% | 5% | 3% | .
O=c1[nH]c(CSc2nc3ccccc3s2)nc2ccccc12 | 10% | 0% | -24% | 3% | ? | -5%
CCN(CC)c1ccc(/C=C/c2ccccn2)cc1 | . | . | . | . | . | 2%
CC(=O)N[C@@H](CSC/C=C(\C)CCC=C(C)C)C(=O)O | -10% | 6% | 19% | . | 45µM*! | .
Cc1cc(C)cc(NC(=O)CCCn2c3ccccc3c(=O)c3ccccc32)c1 | . | -2% | . | 14% | . | 4%
Oc1ccc(C2=NNC(=NCc3ccc4c(c3)OCO4)SC2)c(O)c1 | ? | 1% | 1.6µM* | 1% | -27% | 1%
CN1C(C(=O)NC(C)(C)C)=CC(c2ccc3c(c2)OCO3)=NS1(=O)=O | . | 1% | . | 0% | . | -1%
CC(C)(C)NC(=S)NCc1ccco1 | 0% | 0% | 1% | 0% | 3.5µM* | -7%
Cn1c(=O)n(CCCOc2ccc(Br)cc2)c2ccccc21 | ? | -2% | 10µM* | -1% | -19% | -1%
COc1cc(Nc2nc(SCc3cccc(Cl)c3)nc3ccccc23)cc(OC)c1 | . | -1% | . | 7% | . | 32µM*
O=c1c2cc(-c3ccccc3)sc2nc2n1N=C(c1ccccc1)CS2 | 4% | 0% | 27% | 4% | -10% | .
O=C(Nc1ccc(F)cc1)c1oc2ccccc2c1NC(=O)C12CC3CC(CC(C3)C1)C2 | . | -1% | . | 0% | . | -2%
O=C(CS(=O)(=O)c1ccccc1)Nc1nnc(Cc2ccccc2)s1 | 5% | . | ? | 0% | 45µM* | 1%
CN(C)c1ncc(C2=C(Cl)C(=O)C(N3CCCC3)=C(Cl)C2=O)s1 | . | . | . | 1%[38.3 µM] | . | -1%
CCCC(=O)Nc1ccc(C(=O)NNC(=O)c2cccs2)cc1 | 6% | -1% | 14% | -1%[38.3 µM] | 2% | -1%

Source: PubChem BioAssay (National Center for Advancing Translational Sciences (NCATS))
